# According to ChEMBL document CHEMBL3988442, “University of Dundee, Small-Polar-MMV Screening Library” (2021):
# About 13,000 (27%) of roughly 48,000 compounds showed an effect of 50% or more. The list shows a part of the results.
# Tested on: Wolbachia pipientis
# Assay: Anti-Wolbachia Cell-Based Screen
# Format: functional
# Parameters: scale not given: in the data most compounds retested in dose-response had high values
# Conditions: 5 µM
row,SMILES,Percent Effect [%]
1,Cc1cccc(OCCCNC(=O)NC(C)c2nncn2C)c1 (centres undefined),6.947
2,CNS(=O)(=O)c1ccc(CN2CCCN(c3ccccc3)CC2)cc1,23.15
3,CCn1nc(CC(C)C)cc1C(=O)N1CC(N2CCCCC2C)C1 (centres undefined),1.245
4,COc1cccc(CN2CCCC(Nc3cccc(F)c3)C2)c1O (centres undefined),-12.95
5,Cc1cccc(CN2CC3(CCNCC3)OCC2=O)n1,-5.931
6,CC(C)Cn1cncc1CNC1CCSC1 (centres undefined),0.928
7,CCCS(=O)(=O)NCc1ncc(C)c(OC)c1C,21.89
8,C[C@@H]1CN(C(=O)c2nc3ccc(Cl)cn3c2-c2ncc[nH]2)C[C@H](C)O1,103.5
9,CC(=O)N1CCCN(C(=O)c2cnn(-c3ccccc3Cl)c2)CC1,140
10,CN1CCN(C2CCN(Cc3noc(C4CC4)n3)CC2)C1=O,10.17
11,Cc1cnc(N2C[C@@H]3[C@@H](C(=O)NC(C)C)CCS(=O)(=O)[C@@H]3C2)nc1,-24.89
12,CN1CCC(NC(=O)NCc2csc(Br)c2)CC1,-1.868
13,CCc1ccsc1C(=O)N1CCCN(Cc2cscn2)CC1,140.3
14,CN1CCN([C@@H]2CN(C(=O)c3ccsc3)[C@@H]3CCCO[C@H]23)CC1,-4.041
15,CC(C)CCN(C)C(=O)c1cnc2c(cnn2CC(C)C)c1,1.745
16,COCCN1CCCC(c2nccnc2Nc2nc(C)cs2)C1 (centres undefined),86.28
17,CSc1ccc(OCCN2CCNC(=O)C2C)cc1 (centres undefined),111.5
18,O=C(NCC(O)COc1ccc(F)cc1)C1(c2ccc(F)cc2)CC1 (centres undefined),2.033
19,Cc1ccccc1CCC(=O)N1CCc2ncnc(NCCO)c2CC1,-0.3127
20,CN(C)CCCn1ccc(-c2cccc(-c3cncnc3)c2)n1,-27.48
21,Cc1ccc(C(=O)NC2CCCN(C)C2)c(=O)[nH]1 (centres undefined),91.25
22,CCCc1nnnn1Cc1cn2c(C)cccc2n1,-18.43
23,CC(=O)NC(c1cc(F)ccc1F)C1CC1 (centres undefined),0.9467
24,O=c1ccncn1Cc1csc(C2CC2)n1,-22.65
25,Cc1ccc(CN[C@@H]2CO[C@H](CNS(=O)(=O)c3ccccc3)[C@H]2O)cc1,-4.281
26,c1cnnc(N2CCC(c3nnc(Cn4ccnc4)n3C3CC3)CC2)c1,-16.04
27,CC(=O)N1CCC(c2nc3ccc(NC4CCC4)cn3n2)CC1.O=C(O)C(F)(F)F,124.1
28,O=C(O)C(F)(F)F.O=C(c1ccc[nH]1)N1CC[C@@H](OCC2CC2)[C@@H]1Cc1cccnc1,9.663
29,COCc1nc(C(=O)N(Cc2ccccc2)CC(C)C(=O)O)cs1 (centres undefined),6.809
